# PubChem BioAssay AID1445 (SRMLSC, 2008)
# The whole screen tested about 220,000 compounds, of which about 910 (0.41%) were called active. The list comes from a sample in which actives are over-represented; it also holds similar structures and randomly drawn compounds. Results with a measured potency or affinity are listed apart. A number with no mark means an inactive call.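 Rule for the calls: active = primary inhibition above the hit cutoff, then over 50% inhibition at one or more dose response concentrations (cut at about 23% in these data, passing the limit was not always enough); inconclusive = conflicting primary data, or primary hits not chosen for dose response; inactive = low primary inhibition, or under 50% at every dose.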
# Target: Aminopeptidase N (Plasmodium falciparum (isolate 3D7)) (UniProt O96935)
# Sequence (O96935 whole entry, looked up): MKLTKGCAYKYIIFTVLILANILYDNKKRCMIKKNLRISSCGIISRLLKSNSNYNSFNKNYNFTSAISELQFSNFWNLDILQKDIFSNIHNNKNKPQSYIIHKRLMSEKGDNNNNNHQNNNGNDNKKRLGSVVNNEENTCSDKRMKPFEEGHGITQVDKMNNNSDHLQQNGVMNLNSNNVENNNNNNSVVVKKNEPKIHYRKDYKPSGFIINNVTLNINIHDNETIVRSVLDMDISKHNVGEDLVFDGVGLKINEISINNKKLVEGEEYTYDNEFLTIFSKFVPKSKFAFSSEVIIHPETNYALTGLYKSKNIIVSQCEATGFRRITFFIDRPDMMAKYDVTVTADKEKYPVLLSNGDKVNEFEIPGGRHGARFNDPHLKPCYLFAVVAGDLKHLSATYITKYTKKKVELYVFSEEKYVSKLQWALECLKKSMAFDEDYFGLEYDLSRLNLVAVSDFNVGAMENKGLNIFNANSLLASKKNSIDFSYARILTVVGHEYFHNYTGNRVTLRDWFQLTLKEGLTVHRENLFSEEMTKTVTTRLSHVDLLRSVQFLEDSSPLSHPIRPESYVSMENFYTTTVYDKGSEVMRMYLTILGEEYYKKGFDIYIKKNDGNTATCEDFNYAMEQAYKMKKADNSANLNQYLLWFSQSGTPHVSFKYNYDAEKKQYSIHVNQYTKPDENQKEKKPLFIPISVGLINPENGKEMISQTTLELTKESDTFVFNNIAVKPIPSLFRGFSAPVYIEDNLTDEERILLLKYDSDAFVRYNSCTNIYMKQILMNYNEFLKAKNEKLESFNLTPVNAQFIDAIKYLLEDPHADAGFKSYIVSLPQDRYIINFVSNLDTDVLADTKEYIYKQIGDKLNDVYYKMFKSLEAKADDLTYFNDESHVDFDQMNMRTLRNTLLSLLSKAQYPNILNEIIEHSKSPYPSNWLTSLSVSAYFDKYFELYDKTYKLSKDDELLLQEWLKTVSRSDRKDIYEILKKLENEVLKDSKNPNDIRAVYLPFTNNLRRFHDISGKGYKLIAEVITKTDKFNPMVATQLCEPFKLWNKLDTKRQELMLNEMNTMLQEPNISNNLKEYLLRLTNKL
# Experiment: malaria alanyl aminopeptidase activity blockers – biochemical, fluorogenic H-Leu-NHMec substrate, 1536-well (AID 1445);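 note: plate controls were DMSO full reaction for no effect and no enzyme background for full effect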
# Conditions: recombinant M1AAP, H-Leu-NHMec fluorogenic kinetic assay; at 30 µM, stronger effect = higher value unless noted
row,Structure (SMILES),inhibition
1,CC(=O)Nc1ccc(NC(=O)C2CCCN2C(=O)Nc2ccc(F)c([N+](=O)[O-])c2)cc1 (stereo unspecified),2.21%
2,Cc1ccc(C(=O)/C=C2/NC(=O)CS2)cc1,17.7%
3,CCC(=O)c1ccc(N2CCN(S(=O)(=O)c3ccccc3)CC2)c(F)c1,-2.32%
4,O=C(/C=C\Nc1ccc2c(c1)OCO2)c1ccc(Cl)s1,3.02%
5,COC(=O)CSC1=C(C#N)C(c2ccccc2)CC(=O)N1 (stereo unspecified),1.02%
6,CCCN1C(=O)/C(=C/c2ccco2)SC1=Nc1ccc(OC)cc1,8.83%
7,COc1ccc(C2CC(c3c(-c4ccccc4)c4cc(Cl)ccc4[nH]c3=O)=NN2S(C)(=O)=O)cc1OC (stereo unspecified),13.3%
8,Cc1ccc(N2CC(C(=O)Nc3cccnc3)CC2=O)cc1 (stereo unspecified),-4.99%
9,C/C(=N/NC(=O)c1sc(NS(=O)(=O)c2ccccc2)nc1C)c1ccccc1,18.9%
10,Cc1cccc(C)c1NC(=O)CCCSc1nc2ccccc2s1,-3.68%
11,CCc1ccc2nc(N=C(N)N)nc(C)c2c1,5.85%
12,COC(=O)c1ccccc1NC(=O)Cn1c(-c2nonc2N)nc2ccccc21,0.73%
13,C[C@H](NC(=O)c1ccco1)C(=O)Nc1ccc(S(=O)(=O)N2CCCC2)cc1,-6.98%
14,CCOc1ccc(/C=C2\SC(=S)N(C)C2=O)cc1OC,9.35%
15,Cn1c(N)c(C(=O)COC(=O)C2=COCCO2)c(=O)n(C)c1=O,3.8%
16,Cc1noc(NS(=O)(=O)c2ccc(NC(=O)c3ccc(N4C(=O)c5ccccc5C4=O)cc3)cc2)c1C,-1.13%
17,O=S(=O)(c1ccc2ccccc2c1)N1CCN(C(=S)Nc2ccc(F)cc2)CC1,3.26%
18,CSCCC(C(=O)Nc1ccc2c(c1)OCO2)N1C(=O)c2ccccc2C1=O (stereo unspecified),4.81%
19,CCOc1ccc(NC(=O)C/C(N)=N/O)cc1,-8.44%
20,CC(C)CSc1nc2ccccc2n1CC(N)=O,-7.7%
21,O=C(NCCn1ccc2ccccc21)c1ccc(S(=O)(=O)N2CCOCC2)cc1,8.48%
22,Cc1ccc(-c2csc(NC(=O)CSc3nc4ccccc4[nH]3)n2)cc1,7.06%
23,COc1ccc(-n2c(C)cc(/C=C(\C#N)C(=O)NCc3ccco3)c2C)cc1,9.23%

row,Structure (SMILES),inhibition
1,C/C(N)=C(/C#N)C(=O)COC(=O)Cc1coc2cc(C)ccc12,4.44%
2,COc1ccc([N+](=O)[O-])cc1NC(=O)c1cc(C)c(C)o1,8.9%
3,CCN(CC(N)=O)S(=O)(=O)c1ccc(F)cc1,2.95%
4,CCOC(=O)CSc1nnc(CNC(=O)c2cccs2)n1CCc1ccccc1,-4.29%
5,CC(Sc1nc(N)cc(=O)[nH]1)C(=O)Nc1cccc(Cl)c1 (stereo unspecified),14.1%
6,Cc1ccc(-c2cc(C(=O)O)n[nH]2)o1,5.31%
7,Cc1ccc(C(=O)Cn2nnc3ccccc32)cc1C,5.82%
8,CCOP(=O)(OCC)/C(C#N)=C/c1cc(OC)ccc1OC,1.01%
9,CC(C)CCNC(=O)NC(=O)COC(=O)C1=COCCO1,-7.85%
10,O=C(O)CCN1C(=O)/C(=C/c2ccc(-c3nc4ccccc4s3)o2)SC1=S,-3.38%
11,Cc1cc(/C=C2/C(=N)N3C(=NC2=O)SN=C3S(C)(=O)=O)c(C)n1-c1ccccc1F,8.82%
12,COc1ccc([N+](=O)[O-])cc1N(CC(O)Cn1nnc2ccccc21)S(=O)(=O)c1ccc(C)cc1 (stereo unspecified),23.6% (active)
13,Nc1ccc2nc(-c3ccccc3)[nH]c2c1,1.94%
14,OC[C@H]1O[C@@H](n2cnc3c(Nc4ccccc4)ncnc32)[C@H](O)[C@@H]1O,0.67%
15,CCOC(=O)COc1ccc(N)cc1CC(NC(C)=O)(C(=O)OCC)C(=O)OCC,6.1%
16,CC(C)(C)NC(=O)NC(=O)COC(=O)CCCc1c[nH]c2ccccc12,3.27%
17,O=C(NCCc1ccc(Cl)cc1)C1CCN(S(=O)(=O)c2ccc(Br)s2)CC1,4.81%
18,CCc1ccc(OCC(=O)NC(NC(=S)Nc2ccc(C)cc2C)C(Cl)(Cl)Cl)cc1 (stereo unspecified),1.79%
19,CC(=O)c1ccc(NC(=O)c2ccc3nc(-c4ccco4)c(-c4ccco4)nc3c2)cc1,10.9%
20,O=C1NC(=S)N/C1=C/c1cc([N+](=O)[O-])ccc1O,27.2% (active)
21,CC(=O)c1ccc(OC(C)C)c(CSc2nc(O)cc(=O)[nH]2)c1,36.7%
22,O=C(N/N=C/c1cc(Br)cc(Br)c1O)c1ccncc1,36.7%
23,CNC(=S)N/N=C(\C)c1ccc2c(c1)OCO2,6.47%

row,Structure (SMILES),inhibition
1,CCCCn1c(NS(=O)(=O)c2ccc(C)cc2)c(S(=O)(=O)c2ccccc2)c2nc3ccccc3nc21,11.6%
2,O=C(N/N=C/c1ccc(Cl)s1)c1ccccc1[N+](=O)[O-],9.55%
3,O=C1CC(c2ccccc2)Cc2nc3nc(C(F)(F)F)nn3cc21 (stereo unspecified),-1.32%
4,CC(=O)NC(=S)NNC(=O)COc1ccc([N+](=O)[O-])cc1,-19.9%
5,O=C1Nc2ccccc2S/C1=C/Nc1cccc(Cl)c1,-0.46%
6,COc1ccc(OC)c2c1sc(=NC(=O)C1CC1)n2C,2.25%
7,O=C(Nc1cc(C(F)(F)F)ccc1Cl)C(Sc1nnc(-c2cccs2)o1)c1ccccc1 (stereo unspecified),-4.08%
8,CCC(C)(C)NC(=O)C(c1ccc(C)o1)N(C(=O)c1csnn1)c1cccc(F)c1 (stereo unspecified),1.56%
9,COCCCNC(=O)c1ccccc1Sc1ccc(NC(C)=O)nc1,2.96%
10,Cc1cccc(Nc2nc(N)nc(CN3CCN(C)CC3)n2)c1,9.59%
11,CCc1nnc(NS(=O)(=O)c2ccc(NC(=S)NC(=O)/C=C/c3ccc(C(C)C)cc3)cc2)s1,19.8%
12,Cc1ccc(C)c(NC(=O)c2ccc3c(c2)N(Cc2ccc(F)cc2)C(=O)CS3=O)c1 (stereo unspecified),-7.55%
13,COc1cc(-c2nc3ccc4ccccc4c3c3c2CCC3)ccc1O,8.66%
14,O=C(O)c1ccc(COc2ccccc2/C=C2\NC(=O)N(Cc3ccccc3)C2=O)cc1,-0.49%
15,O=C(O)c1cccc(CSc2n[nH]c(-c3ccc(Cl)cc3Cl)n2)c1,7.08%
16,COc1ccc(/C=N/NC(=O)c2ccccc2O)cc1Cn1cc([N+](=O)[O-])cn1,5.5%
17,COc1ccc(C(=O)ON=C2CCN(c3ccc([N+](=O)[O-])cc3)CC2)cc1,4.56%
18,OCCNc1nc(OCC(F)(F)F)nc(N2CCN(C34CC5CC(CC(C5)C3)C4)CC2)n1,9.11%
19,O=C(NC1CCN(C(=O)NC2CCCCC2)CC1)c1ccco1,11.5%
20,Cc1ccc(NC(=O)COC(=O)CNC(=O)c2ccc(C)s2)cc1,5.25%
21,Fc1ccc(CN2CCSCC2)cc1Br,0.38%
22,COc1cc(C=O)ccc1OCC(=O)N1CCCC1,-0.53%
23,CCOC(=O)C1=C(C)N=c2s/c(=C3\C(=O)Nc4ccccc43)c(=O)n2C1c1ccc2c(c1)OCO2 (stereo unspecified),8.57%

row,Structure (SMILES),inhibition
1,Cc1sc2ncnc(SCC(=O)N3CCC(c4noc5ccc(F)cc45)CC3)c2c1C,1.38%
2,COc1ccc(-c2cn3cccnc3n2)cc1NC(=O)c1ccc(Br)o1,11.3%
3,Cc1sc(NC(=O)CSc2nnc(-c3ccc(F)cc3)o2)c(C#N)c1C,16%
4,COc1ccc(/C=N/NC(=O)c2ccc(N)cc2)cc1Cn1cc([N+](=O)[O-])cn1,16.6%
5,CCS(=O)(=O)N1CCC(C(=O)NCc2ccc(F)cc2)CC1,5.77%
6,CCc1nn(C(C)C(=O)N2CCc3ccccc3C2)c(=O)c2cc3occc3n12 (stereo unspecified),2.28%
7,COc1cc(OC)c(NS(=O)(=O)c2cc(C(=O)OC(C)C(=O)NC3CC3)c(Cl)cc2Cl)cc1Cl (stereo unspecified),10%
8,COc1ccc(NC(=S)NC(=O)/C=C/c2cccs2)cc1,10.7%
9,O=C(Nc1ccccc1)/C(=C/c1cccnc1)NC(=O)c1ccco1,-3.98%
10,Cc1ccc(/C=C2\SC(=S)N(C(Cc3ccccc3)C(=O)O)C2=O)cc1 (stereo unspecified),14.4%
11,Nc1nc(COc2ccc3ccccc3c2)cs1,-0.25%
12,Cc1ncc(CO)c(/C=N/NC(=O)c2ccc(O)cc2)c1O,7.46%
13,Cc1ccc(S(=O)(=O)Nc2nc3ccccc3nc2NCc2ccco2)cc1,10.1%
14,COc1ccc(OC)c(S(=O)(=O)N2CCC(C(=O)NCCc3ccccc3)CC2)c1,-0.81%
15,CC(=O)Nc1ccc(NS(=O)(=O)c2cc([N+](=O)[O-])ccc2C)cc1,2.22%
16,Cc1ccnc(NC(=O)CCCOc2ccc(Cl)cc2C)c1,-1.52%
17,C=CCn1c(COc2ccc(Cl)cc2)nnc1SCC(=O)N/N=C/c1cccc(O)c1,6.07%
18,COc1ccc(/C=C2/C(=N)N3C(=NC2=O)Sc2cc(S(C)(=O)=O)ccc23)cc1OC,4.37%
19,O=C(CSc1ccc2nnc(-c3ccncc3)n2n1)Nc1ccc2c(c1)OCO2,5.11%
20,N#CC1=C(N)C2=CCCC[C@H]2[C@H](c2ccc(Br)cc2)C1(C#N)C#N,1.37%
21,COC(CNC(=O)C1CCCCC1C(=O)O)OC (stereo unspecified),-2.33%
22,Cn1c(=O)c(C(=O)COc2ccc(F)cc2Cl)c(N)n(Cc2ccccc2)c1=O,6.9%
